Source: PubChem BioAssay (several laboratories)
SRC3 inh: SRC3 coactivator transcriptional activity inhibitors, primary screen, cell-based, luminescence. HEK293 GAL4-SRC3 luciferase reporter. inhibition, % at 3.6 µM. hit rate 0.17% among 360,000;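 active means inhibition above a per-campaign cutoff, the mean of all compounds plus 3 SD, cut at about 60% in these data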;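 further: higher means less SRC3-driven luciferase light from the GAL4 reporter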
SRC2 inh: inhibition of GAL4-SRC2 driven luciferase reporter, primary screen, SRC2 inhibitor project, cell-based, luminescence | Nuclear receptor coactivator 2 (Homo sapiens), Q15596 | HEK293 GAL4-SRC2 luciferase reporter | inhibition, % at 9 µM | hit rate 0.17% among 370,000;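 active means inhibition above the mean inhibition of all tested compounds plus 3 SD, set per campaign, cut at about 52% in these data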
LRH-1 inv ag: LRH-1 (NR5A2) inverse agonists, primary screen, cell-based, luminescence, HEK293T, StAR-luciferase reporter. LRH-1 transfected, 24 h. AID 602396, 2012. hit rate 0.13% among 360,000. inhibition, % at 3.6 µM. Nuclear receptor subfamily 5 group A member 2 (Homo sapiens), O00482;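 active means inhibition above the mean inhibition of all tested compounds plus 3 SD, cut at about 73% in these data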
Gli-Sufu antag: Gli-Sufu pathway antagonists, primary screen, luciferase luminescence, Sufu-KO-LIGHT cells, uHTS; Sufu-KO-LIGHT fibroblasts, Gli luciferase reporter luminescence; inhibition, % at 5 µM; hit rate 0.74% among 340,000;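 active means inhibition above about 55%, limit read from the data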
Shn3 3UTR inh: reduction of Shn3 3'UTR firefly luciferase signal, primary screen, Schnurri-3 inhibitor project, cell-based, Clone20 osteoblasts, set 2. Clone20 osteoblast Shn3 3'UTR firefly luciferase, 24 h. inhibition, % at 12.5 µM. hit rate 0.52% among 360,000. AID 588674, 2011;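 active means mean inhibition of at least 75% with every replicate also reaching 75%; inconclusive means mean inhibition at least 75% but some replicate below; inactive means mean inhibition below 75%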
NCOA1 inh: SRC1 coactivator transcriptional activity inhibitors, primary screen, cell-based, luminescence; HEK293 GAL4-SRC1 luciferase reporter; hit rate 0.12% among 360,000; Nuclear receptor coactivator 1 (Homo sapiens), Q15788; inhibition, % at 3.6 µM;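 active means inhibition above the campaign mean plus 3 SD, with each screening campaign given its own cutoff, cut at about 60% in these data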
A number is an active result; – = inactive; ? = inconclusive; · = not tested or not shown; ! = not active in a repeat. Compounds with a hit are over-represented: about 1.1% of the library has one in this group of screens.

SMILES	SRC3 inh	SRC2 inh	LRH-1 inv ag	Gli-Sufu antag	Shn3 3UTR inh	NCOA1 inh
CNC(=O)c1cc(Oc2ccc(NC(=O)Nc3ccc(Cl)c(C(F)(F)F)c3)cc2)ccn1	–	65	–	–	–	–
O=C(Nc1ccc(Cl)c(Cl)c1)Nc1ccc(N2CCCC2)c(S(=O)(=O)Nc2ccccc2Cl)c1	–	–	–	–	98	–
Cc1cc(-n2c(C)cc(C(=O)CSc3ncnc4ccccc34)c2C)no1	–	–	–	73	–	–
CC(=O)NC(c1cc(Cl)c2ccccc2c1O)C(C)C (stereo unspecified)	–	–	–	–	–	–
CC(C)N(CCC(=O)c1ccc2ccccc2c1)Cc1ccccc1	–	–	–	–	94	–
COc1ccc(-n2nc3c(N4CCC(C(=O)NCc5cccc(C)c5)CC4)nnc(C)c3c2C)cc1	–	–	–	74	–	–
CCCCCCCCCCOC(=O)Cn1c(COc2ccc(Cl)cc2)[n+](C)c2ccccc21	–	–	–	68.0	96.3	–
Cc1ccc(NC(=O)C2CCCN(S(=O)(=O)c3c(C)noc3C)C2)cc1 (stereo unspecified)	–	–	–	–	85	–
CN(C)c1ccc(Sc2ccc3nc(N)nc(N)c3c2)cc1	–	–	74	·	–	–
Cc1c(C#N)c(NC(=O)CCl)n(Cc2cccs2)c1C	–	–	–	–	97	–
CCN1C(=NCC2CC2)N[C@@H](c2cccc(C(F)(F)F)c2)C(C(=O)OC)=C1C	–	·	–	96	–	–
O=C(CN(C1CCCCC1)S(=O)(=O)c1ccc(F)cc1)NCC1CCCO1 (stereo unspecified)	–	–	–	–	97	–
COc1ccc(CCN(Cc2cccs2)S(=O)(=O)c2ccc(C)c(C)c2)cc1OC	·	–	·	·	·	·
C=CCn1c(C)cc(C(=O)CN2C(=O)c3ccccc3S2(=O)=O)c1C	88	·	88	89	91	87
CC(C)(C)c1ccc(-c2nnc(SCC(=O)Nc3ccc(Oc4ccccc4)cc3)n2Cc2ccco2)cc1	·	–	·	·	·	·
COC(=O)C1=C[C@@H]([C@@H](C)[C@H](OC)c2ccccc2Br)[C@@H]2OCCC[C@H]12	·	–	·	·	·	·
O=C(C=Cc1ccco1)c1ccc2ccccc2c1	–	–	–	–	95.1	–
Cc1nnsc1C(=O)N/N=C/c1ccc2ccccc2c1O	84	–	–	86	–	81
Cc1ccccc1OCCn1c(=O)oc2ccccc21	–	–	–	–	–	–
Cc1ccc2nc(-c3ccc(NC(=O)CSc4nnc(-c5cc(C)[nH]n5)n4N)cc3)sc2c1	·	–	·	·	·	·
N#CCC[C@H]1CC[C@]2(CCCN(C(=O)C3CCCCC3)C2)O1	·	–	·	·	·	·
CCC(C)Nc1nc(-c2ccccn2)nc2ccccc12 (stereo unspecified)	64	–	81	–	?	–
CCOC(=O)Oc1c(OC)cc(C(=O)O[C@@H]2C[C@@H]3CN4CCc5c([nH]c6cc(OC)ccc56)[C@H]4C[C@@H]3[C@H](C(=O)OC)[C@H]2OC)cc1OC	–	–	–	–	93	–
CCn1nc(C)cc1-c1nnc(Sc2ncc([N+](=O)[O-])s2)n1C	–	–	–	–	95	–
CC1=NOC(=O)/C1=C/c1ccc(-c2ccc(Cl)cc2)o1	–	·	–	·	?	–
SMILES	SRC3 inh	SRC2 inh	LRH-1 inv ag	Gli-Sufu antag	Shn3 3UTR inh	NCOA1 inh
COc1cccc2c1C(=O)c1c(O)c3c(c(O)c1C2=O)C[C@@](O)(C(=O)CO)C[C@@H]3O[C@H]1C[C@H](N)[C@H](O)[C@H](C)O1	–	–	98	–	92	–
CC1=NOC(=O)/C1=C\c1ccc(-c2cc(Cl)ccc2Cl)o1	–	–	–	–	94	–
NS(=O)(=O)c1ccc(Sc2nc3ccccc3s2)c([N+](=O)[O-])c1	62	–	–	–	·	–
C=CCn1c(C)cc(C(=O)COc2ccc(C)nc2[N+](=O)[O-])c1C	–	61.1	–	–	–	–
Nc1nc(N)c2cc(S(=O)(=O)c3cccc(C(F)(F)F)c3)ccc2n1	–	–	–	·	85	–
CN(Cc1ccccc1)C(=O)OCc1cn(Cc2cc(F)ccc2F)nn1	·	–	·	·	·	·
Cn1c2c(c(=O)n(C)c1=O)C(C(F)(F)F)(C(F)(F)F)N=C(c1ccc(Cl)cc1)N2	76.6	·	97.5	87.8	80.8	74.5
Cc1ccc(-n2nnnc2Sc2ccc(S(=O)(=O)NCCN(C)C)cc2[N+](=O)[O-])cc1	67	–	–	–	–	–
CCOc1ccc(-c2cc(C(=O)OC)c3n(c2=O)CCC3)cc1	·	–	·	·	·	·
Cc1ccc2c(c1)N(CCC(=O)NCc1cccnc1)C(=O)CO2	–	–	–	–	–	–
CCc1cc(-c2nc(N)ncc2-c2csc(C)n2)c(O)cc1OC	–	–	–	–	–	–
CN(C)S(=O)(=O)c1cccc(C(=O)N/N=C\c2cccc(C#N)c2)c1	·	–	·	·	·	·
Cc1ccc(-n2c(Cl)c(Cl)nc(Cl)c2=O)cc1	–	·	–	–	96	–
O=C(C=P(c1ccccc1)(c1ccccc1)c1ccccc1)c1ccccc1-c1ccccc1C(=O)C=P(c1ccccc1)(c1ccccc1)c1ccccc1	62	–	94	86	–	–
Cc1ccc(CN(C)C(=O)c2cccc(S(=O)(=O)N3CCN(c4ccccc4)CC3)c2)cc1	–	–	–	–	–	–
CCCCCCCCCCOC(=O)Cn1c(COc2ccc(OC)cc2)[n+](C)c2ccccc21	–	·	–	75.6	94.1!	–
O=C(NC1CCC1)c1ccc(C#Cc2cccc(F)c2)cn1	·	–	·	·	·	·
COc1ccccc1C(=O)NC1CCCCN(Cc2cccc(F)c2)C1=O (stereo unspecified)	·	–	·	·	·	·
N#Cc1ccc(/C=C2\CC3(OC(=O)C4CCCCC4)CCCN2C3)cc1 (stereo unspecified)	·	–	·	·	·	·
O=C(NCc1ccc(F)c(F)c1)C1C2C=CC3(CN(Cc4ccccc4)C(=O)C13)O2 (stereo unspecified)	·	–	·	·	·	·
CC(=O)[C@@]1(O)Cc2c(O)c3c(c(O)c2[C@H](O[C@H]2C[C@H](N)[C@H](O)[C@H](C)O2)C1)C(=O)c1ccccc1C3=O	–	–	–	·	93	–
Nc1ccc(N=Nc2ccccc2O)c(N)c1	–	–	–	–	–	–
O=C1OCC2=C1C(c1ccc3c(c1)OCO3)c1cc3c(cc1O2)OCO3 (stereo unspecified)	–	–	–	–	–	–
Cn1cccc1C(=O)N1CCN(S(=O)(=O)c2cccs2)CC1	·	–	·	·	·	·
